# Laboratory results from PubChem BioAssay AID434962 (The Scripps Research Institute Molecular Screening Center, 2010).
# About 1,300 (0.41%) of roughly 320,000 compounds were called active.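 How the source made its calls: active means percent inhibition above the average of all tested compounds plus 3 SD, set per screening campaign (cut at about 16% in these data); inactive means the rest.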 Only a selection was taken, and actives are over-represented in it overall.
# Molecular target: Insulin-degrading enzyme (Homo sapiens) (UniProt P14735)
# Experiment: cellular IDE Abeta-cleavage inhibition – fluorescence polarization, HEK cells, FAbetaB substrate, primary screen (AID 434962);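 further: IDE supplied by intact live HEK cells; FP after avidin binding of uncleaved biotin substrate so inhibition keeps polarization high; 0% = DMSO wells and 100% = 60 µM reference IDE inhibitor Ii1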
# Conditions: at 5.59 µM, stronger effect = higher value
# Sequence of Insulin-degrading enzyme (Homo sapiens) (P14735 whole entry, looked up): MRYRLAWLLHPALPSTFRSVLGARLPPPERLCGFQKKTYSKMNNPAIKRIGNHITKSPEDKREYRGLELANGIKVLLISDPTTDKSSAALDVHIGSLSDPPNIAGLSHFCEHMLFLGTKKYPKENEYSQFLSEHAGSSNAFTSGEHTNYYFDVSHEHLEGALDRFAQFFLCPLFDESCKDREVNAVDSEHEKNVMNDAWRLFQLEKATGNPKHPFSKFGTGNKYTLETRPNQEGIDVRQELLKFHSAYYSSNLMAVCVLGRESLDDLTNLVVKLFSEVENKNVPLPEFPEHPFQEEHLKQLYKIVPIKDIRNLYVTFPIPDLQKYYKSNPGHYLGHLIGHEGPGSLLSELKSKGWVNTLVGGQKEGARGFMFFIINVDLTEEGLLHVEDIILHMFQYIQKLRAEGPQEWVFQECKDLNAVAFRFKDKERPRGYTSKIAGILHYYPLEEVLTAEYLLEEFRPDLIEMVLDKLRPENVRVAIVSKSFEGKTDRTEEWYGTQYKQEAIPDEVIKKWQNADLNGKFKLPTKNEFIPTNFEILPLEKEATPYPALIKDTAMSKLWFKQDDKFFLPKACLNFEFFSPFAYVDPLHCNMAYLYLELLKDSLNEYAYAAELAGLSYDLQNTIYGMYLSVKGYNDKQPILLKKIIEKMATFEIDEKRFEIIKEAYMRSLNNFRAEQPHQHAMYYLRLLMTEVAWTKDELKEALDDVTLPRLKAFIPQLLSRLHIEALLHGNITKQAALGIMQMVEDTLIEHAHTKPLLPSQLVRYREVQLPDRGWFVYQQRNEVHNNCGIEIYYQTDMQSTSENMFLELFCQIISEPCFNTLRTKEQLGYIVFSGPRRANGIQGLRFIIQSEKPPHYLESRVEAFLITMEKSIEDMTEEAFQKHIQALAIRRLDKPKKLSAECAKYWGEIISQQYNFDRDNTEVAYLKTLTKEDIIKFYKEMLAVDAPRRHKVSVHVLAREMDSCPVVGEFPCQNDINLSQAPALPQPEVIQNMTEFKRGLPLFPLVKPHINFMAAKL
row,Compound,inhibition
1,CC(OC(=O)c1ccc2noc(-c3ccccc3)c2c1)C(N)=O (stereo not drawn),8.12% (inactive)
2,CCCc1nc(SCC(=O)Nc2ccc(S(=O)(=O)N(C)C)cc2)c2ccccc2n1,38.4% (active)
3,CC(=O)Oc1cc2c(C(=O)NCCN3CCOCC3)c(C)oc2c2ccccc12,-2.28% (inactive)
4,CCc1nc(SCC(=O)NNC(=O)c2ccc(C)cc2)c2ccccc2n1,0.32% (inactive)
5,COc1ccc(N2CCN(Cc3ccc(Br)s3)CC2)cc1,-4.53% (inactive)
6,O=C(O)c1ccc2c(c1)C(=O)N(c1ccc(/C=C/C(=O)c3ccccc3)cc1)C2=O,11.8% (inactive)
7,COc1cccc(CNC(=O)Cn2c(=O)oc3cc(S(=O)(=O)N4CCCCC4)ccc32)c1,4.33% (inactive)
8,O=C(Nc1ccc(Sc2ccc(Br)cc2)cc1)c1ccco1,17.8% (active)
9,Cc1cccc(-n2c(Cc3cc(=O)[nH]c(=O)[nH]3)nnc2SC(C)C)c1,6.03% (inactive)
10,CC[C@H]1OC(=O)[C@H](C)[C@@H](O[C@H]2C[C@@](C)(OC)[C@@H](O)[C@H](C)O2)[C@H](C)[C@@H](O[C@@H]2O[C@H](C)C[C@H](N(C)C)[C@H]2O)[C@](C)(O)C[C@@H](C)[C@@H]2N[C@@H](COCCOC)O[C@H]([C@H]2C)[C@]1(C)O,-4.09% (inactive)
11,C=CCOc1cccc(C2C(C(=O)c3ccc(C)o3)=C(O)C(=O)N2c2nnc(C)s2)c1 (stereo not drawn),24% (active)
12,N#C/C(=C(/O)COc1cccc2ccccc12)c1nc2ccccc2[nH]1,-1.21% (inactive)
13,O=[N+]([O-])c1c(NCCO)cc(Sc2nc3ccccc3s2)c2nonc12,21.8% (active)
14,COc1cccc(CNC(=O)COc2cc(O)c3c(c2)OC(C)(C)CC3=O)c1,0.91% (inactive)
15,Cc1nn(C)cc1C(=O)Nc1ccccc1Br,2.37% (inactive)
16,CCOc1cc(/C=C(\C#N)c2nc(-c3cccs3)c(NC(C)=O)s2)ccc1O,11% (inactive)
17,CCOc1cc(-c2conc2N)cc(OCC)c1OCC,0.37% (inactive)
18,C/C(=C/c1ccccc1)C(=O)N1CCN(c2ccccc2)CC1,-2.17% (inactive)
19,Cc1ccccc1CSc1nnc(-c2ccccc2)c(=O)[nH]1,0.38% (inactive)
20,COc1ccc(OCCCn2cccc2/C=C2/C(=N)N3OC(C)=CC3=NC2=O)cc1,1.48% (inactive)

row,Compound,inhibition
1,CC1(C)Cc2cccc(OCC(=O)NCc3ccccc3)c2O1,0.56% (inactive)
2,O=C(Nc1ccc(O)cc1)c1ccc(NC(=O)c2ccco2)cc1,3.06% (inactive)
3,Cc1ccc(Br)c(NS(=O)(=O)c2cccc(C(=O)N3CCNC(=O)C3)c2)c1,-0.69% (inactive)
4,CCCc1cc(=O)oc2c(C)c(OCC(=O)N3CCC(C(=O)O)CC3)ccc12,0.15% (inactive)
5,O=C1N/C(=C/c2cccs2)C(=O)N1Cc1ccc(F)cc1,-2.86% (inactive)
6,O=C(O)/C=C/c1ccc(OCCCF)cc1,-0.17% (inactive)
7,CCOc1ccccc1Nc1nnc(SCC(=O)Nc2cc(C)on2)s1,3.25% (inactive)
8,CCCCN(C1CCS(=O)(=O)C1)S(=O)(=O)c1ccc(C(C)C)cc1 (stereo not drawn),5.43% (inactive)
9,CN1/C(=c2/s/c(=C3/C(=O)N(c4ccccc4)NC3=Nc3ccccc3)n(C)c2=O)C(C)(C)c2ccccc21,27% (active)
10,COc1ccc(C)cc1NC(=O)c1cc(-c2ccccc2)nc2c1cnn2C(C)C,1.05% (inactive)
11,Cc1noc(C)c1S(=O)(=O)N(C)Cc1ccccc1,1.11% (inactive)
12,Cn1cccc1C(=O)NNC(=O)COc1ccc(Br)cc1,2.25% (inactive)
13,Cc1ccc(CC(=O)N(C)CC(=O)N(CC(C)C)c2c(N)n(CC(C)C)c(=O)[nH]c2=O)cc1C,-2.63% (inactive)
14,Cc1ccccc1Nc1nnc(SCC(=O)c2cc3ccccc3o2)s1,18.7% (active)
15,COc1ccc(/C=C2\SC(=S)N(CCC(=O)Nc3cccc(C(=O)O)c3)C2=O)cc1OC,1.95% (inactive)
16,Cc1nn(C)cc1C(=O)c1ccccc1,16.3% (active)
17,CS(=O)(=O)N(Cc1ccccc1Cl)c1ccc(C(=O)NCc2cccnc2)cc1,12.1% (inactive)
18,O=C(C1CCN(S(=O)(=O)Cc2ccccc2)CC1)N1CCCc2ccccc21,0.11% (inactive)
19,COc1ccc(N2CCN(C(=O)/C(C#N)=C/c3ccccc3)CC2)cc1,17.7% (active)
20,Cc1nc2ccccc2c(=O)n1NC(=O)c1ccccc1,7.25% (inactive)

row,Compound,inhibition
1,Cc1c(-c2cccc(Cl)c2)nc2ccccc2c1C(=O)OCC(=O)N(C)C1CCS(=O)(=O)C1 (stereo not drawn),18.3% (active)
2,O=C(CNC(=O)c1ccco1)NNC(=O)c1ccc(Br)cc1,2.95% (inactive)
3,CC(C)COc1ccc(C(=O)NNC(=O)CCC(=O)c2cccs2)cc1,-2.82% (inactive)
4,Cc1ccnc(-n2sc3ccccc3c2=O)n1,57.8% (active)
5,CCCCN(C(=O)CSCC(=O)Nc1ccc(OC)cc1)c1c(N)n(CCC)c(=O)[nH]c1=O,-1.31% (inactive)
6,COc1ccc(Br)cc1C(=O)NC(=S)Nc1cc(-c2nc3ccccc3[nH]2)ccc1C,24.5% (active)
7,COc1cc(/C=C2/SC(=S)N(Cc3ccccc3)C2=O)cc(OC)c1O,68.4% (active)
8,COc1cc(/C=C2\C(=N)N3N=C(CC(=O)N4CCOCC4)SC3=NC2=O)cc(OC)c1OC,-4.67% (inactive)
9,O=C(COc1ccc(/C=N/NC(=O)c2ccc(O)cc2)cc1)Nc1ccc([N+](=O)[O-])cc1,0.35% (inactive)
10,CCN(CCCNC(=O)c1ccc2c(c1)NC(=O)CN2C)c1cccc(C)c1,2.85% (inactive)
11,Cc1cc(Cl)ccc1OCCCC(=O)NCc1ccccn1,-0.14% (inactive)
12,COc1ccc(N(C(=O)c2cccnc2)S(=O)(=O)c2ccc(OC)c(OC)c2)cc1,-4.14% (inactive)
13,N#C/C(=C/c1ccc(N2CCOCC2)o1)C(=O)N1CCOCC1,14.4% (inactive)
14,CCCOC(=O)Cc1c(O)c2ccccc2[nH]c1=O,1.56% (inactive)
15,Nc1nc(Br)c2ccccc2c1-c1ccc(F)cc1,-4.68% (inactive)
16,O=C(/C=C/c1ccc2c(c1)OCCO2)c1ccc(O)cc1,-0.89% (inactive)
17,O=C(CSc1ncnc2sccc12)N1CCN(C(=O)c2cccs2)CC1,3.13% (inactive)
18,O=C(CCN1C(=O)COc2ccccc21)NCCCN1CCN(c2ccc(F)cc2)CC1,-5.39% (inactive)
